Pf Dd2 growth: Plasmodium falciparum Dd2 growth inhibition; P. falciparum Dd2 growth, SYBR Green, 72 h; Potency, µM (series often up to 28.9 µM), usual class: inhibitors; 4.3% of 120,000 active; active = well fitted inhibition curve with a large enough effect; also: nearly all actives have a fitted effect of over 65% in size
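Readout: SYBR Green fluorescence, 485 nm excitation, 535 nm emission, after ~16 h lysis at 37C. Before that, Dd2-infected red cells (2.5% hematocrit) grew 72 h with compound, 29 uM top final concentration.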
A number is an active result; ! = a repeat was not active; [ ] = remark or other dose. This excerpt belongs to a sample that is enriched for hits.

COc1ccc(-n2ncc(C(=O)NCCN3CCOCC3)c2C2CCN(C(=O)OC(C)(C)C)CC2)cc1 was read as Pf Dd2 growth inactive.
For COc1ccccc1-n1cc(CNC(=O)C(N)c2c(C)n[nH]c2C)cn1 (stereo not drawn) the results were Pf Dd2 growth inactive.
For COc1ccc(OC)c(CNC(=O)CN2CC3CC(C2)[C@H]2CCCC(=O)N2C3)c1 (stereo partly drawn) the results were Pf Dd2 growth inactive.
For O=C(Cc1cccs1)N1CCc2nn(CC3CC3)c(=O)n2CC1 the results were Pf Dd2 growth inactive.
`CC(C)N1C(=O)C2(CCCC2)C1C(=O)NC1CCCCC1` (stereo not drawn) gave Pf Dd2 growth inactive.
For COc1ccccc1-c1cc([C@H]2CN3CC[C@H]2C[C@@H]3CNC(=O)CCC(=O)O)nc(C)n1 the results were Pf Dd2 growth inactive.
For O=C(Cc1ccccc1)NC1CCN(C(=O)N2CC3CC(C2)[C@H]2CCCC(=O)N2C3)CC1 (stereo partly drawn) the results were Pf Dd2 growth inactive.
For Cc1ncsc1CN1CCCCCCNC(=O)[C@@H]2CCC[C@@H]21 the results were Pf Dd2 growth inactive.
`CCc1ccc(C(=O)c2cn(CC(=O)Nc3ccc(F)c(F)c3)c3cc(OC)c(OC)cc3c2=O)cc1` gave Pf Dd2 growth inactive.
Screening COc1cc(Cl)ccc1C(=O)NC1CCN(c2cc(-c3ccc(F)cc3)[nH]n2)CC1 returned Pf Dd2 growth inactive.
For O=C1NC(=NC2CCCC2)C2(CCCN([S+](=O)([O-])c3cccc(C(F)(F)F)c3)C2)N1c1cc(F)cc(F)c1 (stereo not drawn) the results were Pf Dd2 growth 10µM!.
For Cc1cc(=O)[nH]c(NCCNC(=O)c2cccc(CCC(C)(C)O)c2)n1 the results were Pf Dd2 growth inactive.
Screening O=C1NCC2(CCCN(C(=O)CCc3nc4ccccc4[nH]c3=O)C2)O1 (stereo not drawn) returned Pf Dd2 growth inactive.
For O=C([C@H]1O[C@H](CCN2CCN(c3ccccc3)CC2)CC[C@@H]1O)N1CCOCC1 the results were Pf Dd2 growth inactive.
Screening Cc1ccc(NC(=O)Nc2cc3c(cc2N2CCCCC2)n(C)c(=O)n3C)cc1Cl returned Pf Dd2 growth inactive.
Screening COC(=O)c1cccc(NC(=S)N[C@H]2CO[C@H]3[C@@H]2OC[C@@H]3n2nnnc2-c2cccc(OC)c2)c1 returned Pf Dd2 growth inactive.
For O=C(NC1CC1)[C@@H]1C[C@H](Oc2ccccc2)CN1C(=O)c1ccccn1 the results were Pf Dd2 growth inactive.
For COc1ccc(C)cc1NC(=O)c1oc2ccc(S(=O)(=O)N(C)C3CCCCC3)cc2c1C the results were Pf Dd2 growth inactive.
For C=C[C@H]1CN2CC[C@H]1C[C@@H]2CNCc1ccc(N(C)C)cc1 the results were Pf Dd2 growth inactive.
Screening COc1ccc(C(=O)NCC23CCC=C2N(C)C(=O)CC3)cn1 (stereo not drawn) returned Pf Dd2 growth inactive.
Screening Cc1ccc2nc(-c3ccc(C)s3)c(Nc3ccc4c(c3)OCCO4)n2c1 returned Pf Dd2 growth inactive.
For O=C(Nc1cccc(C(F)(F)F)c1)c1cc2ccc3cccnc3c2[nH]1 the results were Pf Dd2 growth inactive.
`OCC1CN(Cc2cccnc2)CCC12CCN(Cc1cccc(O)c1)CC2` (stereo not drawn) gave Pf Dd2 growth inactive.
`COc1cccc(CNC(=O)c2ccc3oc(=O)n(Cc4ccccc4)c3c2)c1` gave Pf Dd2 growth inactive.
Screening CNC(=O)[C@@H]1CN(C(=O)c2ccc(C(C)C)cc2)C[C@H]1CO returned Pf Dd2 growth inactive.
Screening CCN(CC)C(=O)N1CCCN(S(C)(=O)=O)C(c2ccccc2)CC(=O)NCC1 (stereo not drawn) returned Pf Dd2 growth inactive.
For CCCNC(=O)N1CCCCCCNC(=O)[C@@H]2CCCC[C@@H]21 the results were Pf Dd2 growth inactive.
CS(=O)(=O)N1CCOc2ccc(CCC(=O)O)cc2C1 was read as Pf Dd2 growth inactive.
For O=C1NCc2ccccc2CC12CCN(Cc1c(F)cccc1Cl)C2 (stereo not drawn) the results were Pf Dd2 growth inactive.
Screening O=C(c1ccccn1)N1CCN(C(=O)N2CC3CC(C2)[C@H]2CCCC(=O)N2C3)CC1 (stereo partly drawn) returned Pf Dd2 growth inactive.
`COc1ccc2nc3n(c2c1)[C@@H](CNC(=O)c1ccccc1)COC3` gave Pf Dd2 growth inactive.
Screening CCN(c1ccccc1)S(=O)(=O)c1cc(Br)cc2c1N(C(=O)C1CC1)CC2 returned Pf Dd2 growth 1.1µM.
For CC(C)N1CC2CCC(C1)N2Cc1cccc(Cl)c1 the results were Pf Dd2 growth inactive.
Cc1ccsc1CN1CCCCCCNC(=O)[C@@H]2CCC[C@@H]21 was read as Pf Dd2 growth 8.9µM.
O=c1ccc(-c2cc(-c3cccc(N4CCOCC4)c3)cn3cncc23)c[nH]1 was read as Pf Dd2 growth 7.9µM.
`COc1cc2c(cc1OC1CCCC1)NC(=O)C21CCN(c2nc(C)cc(C)n2)CC1` gave Pf Dd2 growth 11µM.
`CCC(=O)N1CCc2cc(Br)cc(S(=O)(=O)NCCc3cccc(C)c3)c21` gave Pf Dd2 growth inactive.
`Cn1cc(S(=O)(=O)c2ccc(Cl)cc2)c(=O)c2cc(F)c(N3CCCCCC3)cc21` gave Pf Dd2 growth 14.1µM.
CCOc1cccc(-c2nc(C(=O)Nc3ccc(OC)cc3)cs2)c1 was read as Pf Dd2 growth inactive.
For Cc1ccc(C(=O)NCC(=O)N2CCCCCCNC(=O)CC2c2ccccc2)s1 (stereo not drawn) the results were Pf Dd2 growth inactive.
Screening COc1ccc(-c2cnnn2-c2ccc(NC(=O)c3ccccc3OC)cc2)cc1 returned Pf Dd2 growth inactive.
`COCC(=O)N1CCC(C(NC(=O)c2ccc(F)cc2)C(=O)N2CCCC2)CC1` (stereo not drawn) gave Pf Dd2 growth inactive.
Screening CCCN(CC1CCOC1)C(=O)c1ccc(F)c(F)c1 (stereo not drawn) returned Pf Dd2 growth inactive[5.79 µM].
COc1cccc(-c2cc(-c3c(C)noc3C)c3cncn3c2)c1 was read as Pf Dd2 growth 5.6µM.
`O=C1N(c2ccccc2)c2ccccc2C12CCN(Cc1ccccc1)C2` (stereo not drawn) gave Pf Dd2 growth 11µM.
CC(Cc1ccccn1)N(C)Cc1ccc(S(C)(=O)=O)cc1 (stereo not drawn) was read as Pf Dd2 growth inactive.
For COc1ccc(-c2cc(C(F)(F)F)nc(SCC(=O)NCCc3ccccc3)n2)cc1 the results were Pf Dd2 growth inactive.
`COC(=O)CC[C@H]1CNC(=O)[C@@H]2[C@@H](CCN2Cc2nc3ccccc3n2C)N1C` gave Pf Dd2 growth inactive.
COc1ccc(C(=O)N2CCOC[C@H](Oc3cnccn3)C2)cc1 was read as Pf Dd2 growth inactive.
For COCc1cn(C[C@H]2C[C@@H](NC(=O)NC3CCCC3)[C@H](O)[C@@H]2O)nn1 the results were Pf Dd2 growth inactive.
`CCCC(=O)N1Cc2ccccc2CC2(CCCCN2CC2CCOCC2)C1` (stereo not drawn) gave Pf Dd2 growth 8.9µM.
Screening CCN1CCN(c2cc3c(cc2F)c(=O)c(S(=O)(=O)c2ccccc2)cn3C)CC1 returned Pf Dd2 growth inactive.
For CC1=C(c2ccc(Cl)cc2)S(=O)(=O)N=C1N1CCN(c2cccc(C)c2C)CC1 the results were Pf Dd2 growth inactive.
COc1ccc(S(=O)(=O)Nc2ccc(C)n(CC(=O)NCc3ccccc3)c2=O)cc1 was read as Pf Dd2 growth inactive.

Assay outcomes from PubChem.
